Pin1 inh: qHTS Assay to Find Inhibitors of Pin1; AID 504891, 2011; Peptidyl-prolyl cis-trans isomerase NIMA-interacting 1 (Homo sapiens), Q13526; Pin1 FP peptide displacement, HiFluor488, 10 min; 390,000 compounds, 0.009% hits; Potency, µM (titrated, usually from 115 µM), inactives show top-dose activity, negative = inhibition, most hits filed as inhibitors; active = well fitted inhibition curve with a large enough effect in the polarisation, with a control signal flat, not every such curve was filed as active; inconclusive = small, poorly fitted or top-dose-only effect, or effect the other way, or a change in a side signal; inactive = no such curve, though single readings can be large or run the other way; the % refers to the polarisation; also: % is scaled to controls: 0 for no effect and ±100 for the full control effect
Target sequence (Q13526 whole entry, looked up): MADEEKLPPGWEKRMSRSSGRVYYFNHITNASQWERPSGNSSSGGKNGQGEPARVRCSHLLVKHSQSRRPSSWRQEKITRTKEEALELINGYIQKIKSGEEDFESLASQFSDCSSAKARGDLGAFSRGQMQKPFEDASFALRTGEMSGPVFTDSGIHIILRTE
PLK1 PBD inh: qHTS for Inhibitors of PLK1-PDB (polo-like kinase 1 - polo-box domain): Primary Screen | Serine/threonine-protein kinase PLK1 (Homo sapiens), P53350 | Plk1 PBD binding of FITC phosphopeptide, fluorescence polarization | Potency, µM, inactives show max response, negative = inhibition, actives largely listed as inhibitors | AID 720504, 2013 | 360,000 compounds, 2.8% hits; also: series mostly up to about 57 µM; % is scaled to controls: 0 for no effect and ±100 for the full control effect; nearly all actives have a fitted effect of over 65% in size
VDR inhibitor: Inhibitors of the vitamin D receptor (VDR): qHTS; VDR-SRC2-3 peptide fluorescence polarization, 2 h; Potency, µM, for the others: max response, negative = inhibition, actives largely listed as inhibitors; AID 504847, 2011; Vitamin D3 receptor (Homo sapiens), P11473; 400,000 compounds, 0.93% hits; also: % is scaled to controls: 0 for no effect and ±100 for the full control effect
Target sequence (P11473 whole entry, looked up): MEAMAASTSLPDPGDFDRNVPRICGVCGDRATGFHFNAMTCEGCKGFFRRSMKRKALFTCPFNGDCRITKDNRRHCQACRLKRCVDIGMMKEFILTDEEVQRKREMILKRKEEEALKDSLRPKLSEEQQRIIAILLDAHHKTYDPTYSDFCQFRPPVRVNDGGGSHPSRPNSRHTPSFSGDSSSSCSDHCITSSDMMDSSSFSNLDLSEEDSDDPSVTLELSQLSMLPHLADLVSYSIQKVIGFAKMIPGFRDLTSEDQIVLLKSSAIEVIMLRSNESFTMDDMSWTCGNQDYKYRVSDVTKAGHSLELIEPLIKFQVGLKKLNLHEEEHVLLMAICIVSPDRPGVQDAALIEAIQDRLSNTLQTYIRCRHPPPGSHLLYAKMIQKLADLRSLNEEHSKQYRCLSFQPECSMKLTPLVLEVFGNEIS
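Reagent solutions, kept cold and dark, are dispensed first; compounds are then pinned in at 23 nl, plates briefly spun, and incubated 2 h at ambient temperature. Inhibition of VDR–SRC2-3 peptide binding is read by fluorescence polarization.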
TDP1 block: qHTS Assay for Inhibitors of Tyrosyl-DNA Phosphodiesterase (TDP1); Tyrosyl-DNA phosphodiesterase 1 (Homo sapiens), Q9NUW8; recombinant TDP1, AlphaScreen DNA substrate cleavage; Potency, µM (top dose mostly 130 µM), without a hit: top-dose activity change, negative = inhibition, usual class: inhibitors; 350,000 compounds, 0.28% hits; AID 485290, 2010; also: % is scaled to controls: 0 for no effect and ±100 for the full control effect; nearly all actives have a fitted effect of over 40% in size
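E. coli-derived human Tdp1, 1 nM final. Cpd preinc 15 min RT; substrate 15 nM final, 5 min RT; AS bead mix 10 ug/ml final, 10 min RT. Signal loss = tyrosine-FITC cleavage. No-enzyme wells = max signal.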
ASM inhibitor: Inhibitors of Secretory Acid Sphingomyelinase (S-ASM): qHTS; placental ASM, HMU-PC fluorogenic substrate, 60 min; Potency, µM (top dose mostly 57.5 µM), without a hit: at the highest dose activity change, negative = inhibition, usual class: inhibitors; 340,000 compounds, 0.006% hits
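Steps: dispense placental human ASM, pin compound, wait 10 min at room temperature, add HMU-PC0 substrate at 9 uM final, incubate 60 min at 37 °C, add stop solution raising pH to 10, read fluorescence.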
Tb PFK inh-1: qHTS Assay to Find Inhibitors of T. brucei phosphofructokinase. T. brucei PFK, ADP-Glo luminescence. AID 485367, 2010. Potency, µM (highest dose often 57.5 µM), for inactives: at the highest dose activity, negative = inhibition, actives largely listed as inhibitors. 330,000 compounds, 0.17% hits;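 also: 0% = uninhibited 1x PFK enzyme wells and -100% = no-enzyme wells; nearly all actives have a fitted effect of over 60% in size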
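1.25 nM PFK with 0.5 mM F6P and 0.1 mM ATP in 0.1 M TEA pH 8.0, 5 mM MgCl2, incubated 45 min at room temperature; ADP measured by ADP-Glo luminescence; compounds titrated up to 57 uM.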
TbPFK ATP: Tb PFK orthogonal confirmatory assay using ATP depletion (Kinase-Glo Plus) as an alternative measure of Tb PFK activity: Hit Validation | shares compounds with Tb PFK inh-1 | Tb PFK enzyme, ATP depletion, Kinase-Glo Plus luminescence | Potency, µM (top dose mostly 57.5 µM), for inactives: at the highest dose inhibition | 1,100 compounds, 47% hits | AID 504636, 2011; calls by dose curve; also: nearly all actives have a fitted effect of over 60% in size
Tb PFK inh-2: Inhibitors of T. brucei phosphofructokinase: Hit Validation. 1,100 compounds, 41% hits. purified T. brucei PFK, ADP-Glo luminescence, 45 min. shares compounds with Tb PFK inh-1. Potency, µM (highest dose often 57.5 µM), for inactives: top-dose activity change, negative = inhibition, hits mostly inhibitors;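 also: plate controls were full PFK enzyme control for no effect and no enzyme control for full effect; nearly all actives have a fitted effect of over 60% in size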
* marks the source's active call; other numbers are inactive results; i = inactive; ? = inconclusive; nt = no result given; [ ] = another dose, or the depositor's remark. A selection: hits, their analogues and other compounds. The true share with any hit is near 3.1%. Unless noted, calls follow the shape of the dose curve; as a rule, active = well fitted curve in the direction sought with a large enough effect; inconclusive = small, poorly fitted or top-dose-only effect, or another doubt; inactive = no such curve, though single readings can be large; an effect the other way counts as inactive or inconclusive. Potency is read from the fitted curve at half-maximal effect.

SMILES	Pin1 inh	PLK1 PBD inh	VDR inhibitor	TDP1 block	ASM inhibitor	Tb PFK inh-1	TbPFK ATP	Tb PFK inh-2
C/C(=N\NC(=O)CNc1cccc(Cl)c1C)C1CC1	0%	8%	-1%	5%	2%	21µM*	?	?
O=C(NCCCN1CCCC1=O)c1cc(NS(=O)(=O)c2ccc(F)cc2)cc(NS(=O)(=O)c2ccc(F)cc2)c1	0%	-2%	3%	7%	-3%	8.5µM*	3.8µM*	6.7µM*
N#CCC(=O)NN1Cc2ccccc2C1=N	-3%	-3%	-5%	5%	4%	2%	nt	nt
Cc1cccc(-n2c(O)c(C=NCCN3CCCCC3)c(=O)[nH]c2=O)c1	8%	-6%	9%	1%	-3%	-1%	nt	nt
CCn1cc(C(=O)NCc2ccco2)c(=O)c2cc(F)c(N3CCN(C(=O)c4ccco4)CC3)cc21	?	-14%	5%	40µM*	-1%	9.5µM*	?	?
COc1ccc2c(CC(=O)OCC(=O)Nc3cccc(C)c3)coc2c1	-1%	-4%	-19%	-17%	-11%	?	?	?
CCOc1ccc(CC(=O)Nc2ccc3c(c2)N(C)C(=O)c2ccccc2S3)cc1OCC	18%	nt	0%	-1%	nt	nt	nt	nt
CCCCc1ccc(NC(=O)c2cccn(Cc3ccc(Cl)cc3)c2=O)cc1	7%	nt	-9%	1%	nt	nt	nt	nt
Clc1nc(Cl)nc(Nc2ccccc2Cl)n1	nt	nt	nt	6%	nt	nt	nt	nt
CC(C)(C)NC[C@H](O)c1cc(Cl)c(N)c(Cl)c1	nt	nt	-2%	12%[21 µM]	nt	nt	nt	nt
CCN(CC)c1ccc(/C=C2/C(=O)NC(=O)N(Cc3ccco3)C2=O)cc1	?	?	?	?	-1%	-2%	nt	nt
CCN1C[C@]2(C)CC[C@H](OC)[C@]34C5C[C@@H]6CC[C@@](O)(C5C(=O)O6)C(C13)[C@@H](OC(=O)c1ccccc1)C24	nt	nt	3%	1%	nt	nt	nt	nt
S=C(NCc1ccc(Cl)c(Cl)c1)NCc1ccco1	1%	?	-17%	nt	-3%	27µM*	11µM*	21µM*
CC1CC(=O)O1 (centres undefined)	nt	nt	nt	6%	nt	nt	nt	nt
CCN(C(=O)CN1CCN(c2ccc(O)cc2)CC1)c1c(N)n(Cc2ccccc2)c(=O)[nH]c1=O	?	27µM*	-29%	nt	3%	?	?	?
CN(C(=O)Cc1ccc(Cl)c(Cl)c1)[C@H](CN1CCCC1)c1ccccc1	nt	nt	?	4%	nt	nt	nt	nt
CNC(C)C(O)c1ccc(O)cc1 (centres undefined)	nt	nt	0%	nt	nt	nt	nt	nt
CCOC(=O)c1c(N)n(Cc2ccco2)c2nc3ccccc3nc12	?	-16%	-1%	4%	i	-5%	nt	nt
CC(O)CCl (centres undefined)	nt	nt	nt	5%	nt	nt	nt	nt
O=S(=O)(c1ccc(NC(=S)NCc2ccc(F)cc2)cc1)N1CCOCC1	-1%	-13%	-9%	2%	-3%	24µM*	12µM*	30µM*
COc1ccc(NC(=O)CN2CC=C(c3ccccc3)CC2)cc1S(=O)(=O)N1CCOCC1	38%	-10%	-23%	1%	18%	1%	nt	nt
COc1cccc(Oc2coc3cc(OC(=O)N(C)C)ccc3c2=O)c1	-5%	-14%	-10%	nt	0%	0%	nt	nt
Clc1ccc(CN2C3=NCCN3c3ccccc32)cc1	2%	2%	1%	3%	-3%	24µM*	21µM*	27µM*
Cc1[nH]c2ccccc2c1C(=O)CN1C(=O)C(=O)N(Cc2ccco2)C1=O	3%	-4%	-6%	4%	-1%	?	-28%	?
C=C[C@H]1CN2CC[C@H]1C[C@H]2c1[nH]c2ccccc2c1CCO	nt	nt	-1%	-9%[56.1 µM]	nt	nt	nt	nt
SMILES	Pin1 inh	PLK1 PBD inh	VDR inhibitor	TDP1 block	ASM inhibitor	Tb PFK inh-1	TbPFK ATP	Tb PFK inh-2
COc1ccccc1N1CCN(Cc2ccccc2Cl)CC1	-5%	0%	1%	2%	2%	-3%	nt	nt
CN[C@@H]1C[C@@]2(C)O[C@@H]([C@@H]1OC)n1c3ccccc3c3c4c(c5c6ccccc6n2c5c31)C(=O)NC4	nt	nt	-1%	12%	nt	nt	nt	nt
CCOC(=O)c1c(-c2ccco2)csc1NC(=O)COC(=O)c1cnccn1	?	-19%	-9%	?	-6%	6.7µM*	24µM*	-27%
CC/C=C\C/C=C\C/C=C\C/C=C\C/C=C\CCCC(N)=O	nt	nt	-1%	2%	nt	nt	nt	nt
C[C@@H]1CO1	nt	nt	-3%	4%	nt	nt	nt	nt
Fc1cccc(NCc2ccoc2)c1	-1%	-19%	-8%	4%	9%	?	12µM*	19µM*

High-throughput results as filed in PubChem.
